Compound activity: PubChem BioAssay, National Center for Advancing Translational Sciences (NCATS)
Hits are enriched below; roughly 1.9% of the tested compounds scored in any of these assays.
Epigenetic derep: Quantitative High-Throughput Screen for Regulators of Epigenetic Control. murine LDR cells, GFP reporter derepression, 30 h. Potency, µM (series often up to 53.9 µM), usual class: activators. 280,000 tested, 0.2% active. AID 1865, 2009; active means well fitted activation curve with a large enough effect; inconclusive means small, poorly fitted or top-dose-only effect; further: nearly all actives have a fitted effect of over 60% in size
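Murine LDR cells carrying a silenced, genomically integrated CMV-driven GFP reporter were exposed to compound for 30 hours at 37 C. After PBS washes, GFP-positive cells (20–120 um objects) were counted by laser-scanning microplate cytometry.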
Menin MLL FP TR: qHTS Assay for Inhibitors Targeting the Menin-MLL Interaction in MLL Related Leukemias: Competition With Texas Red Labeled MLL-derived Mutant Peptide; Menin + Texas Red MLL mutant peptide, fluorescence polarization; 270,000 tested, 0.23% active; O00255; Potency, µM (series often up to 61.6 µM), actives largely listed as inhibitors; AID 1768, 2009; active means well fitted inhibition curve with a large enough effect in the polarisation, with a control signal flat, not every such curve was filed as active; inconclusive means small, poorly fitted or top-dose-only effect, or effect the other way, or a change in a side signal; inactive means no such curve, though single readings can be large or run the other way; the % refers to the polarisation
PINK1 expr mod: A Quantitative High throughput Screen to Identify Chemical Modulators of PINK1 Expression; AID 624263, 2012; Potency, µM (doses to about 76.6 µM), actives largely listed as activators; PINK1 immunofluorescence, high-content cytometry, 24 h; 410,000 tested, 0.2% active; active means well fitted activation curve with a large enough effect; inconclusive means small, poorly fitted or top-dose-only effect; cell line not stated here; further: nearly all actives have a fitted effect of over 65% in size
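Measures PINK1 amount and localization on or inside mitochondria by immunofluorescence. Stable cells get compounds at 5 concentrations for 24 hours before fixation and staining; CCCP controls included.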
ClpP mod: qHTS Assay for Activators of ClpP; AID 651965, 2013; purified B. subtilis ClpP, FRET peptide cleavage, 20 min; Potency, µM (top dose mostly 57.5 µM); 340,000 tested, 1.9% active; ATP-dependent Clp protease proteolytic subunit (Bacillus subtilis (strain 168)), P80244; active means well fitted falling curve with a large enough effect; inconclusive means small, poorly fitted or top-dose-only effect; inactive means no such curve, though single readings can be large or run the other way; further: the source files actives as falling curves though it sought activators and does not explain the sign; nearly all actives have a fitted effect of over 65% in size
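ClpP 10 microg/mL final, pH 8 Tris/KCl buffer with BSA, glycerol, Tween-20; compound pinned in; FRET-FV substrate; RT 20 min; Ex320/Em430; ΔFRET vs ADEP 5.8 microM, DMSO, no enzyme.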
Menin-MLL FL inh: qHTS Assay for Inhibitors Targeting the Menin-MLL Interaction in MLL Related Leukemias: Competition With Fluorescein Labeled MLL-derived Peptide; Fluorescence polarization, fluorescein-MLL peptide displacement from menin; FP activity change, % at 61.4 µM; 290,000 tested, under 10 active; AID 1766, 2009; active means well fitted curve in the direction sought with a large enough effect in the polarisation, not every such curve was filed as active; inconclusive means small, poorly fitted or top-dose-only effect, or effect the other way, or a change in a side signal; inactive means no such curve, though single readings can be large or run the other way; the % refers to the polarisation
CXXC DNA block: qHTS Fluorescence Polarization Assay for Inhibitors of MLL CXXC domain - DNA interaction; Histone-lysine N-methyltransferase 2A (Homo sapiens), Q03164; MLL-CXXC / FITC-HOXA9 DNA fluorescence polarization; Potency, µM (doses to about 115 µM), actives largely listed as inhibitors; 290,000 tested, 0.037% active; active means well fitted inhibition curve with a large enough effect in the polarisation, with a control signal flat, not every such curve was filed as active; inconclusive means small, poorly fitted or top-dose-only effect, or effect the other way, or a change in a side signal; inactive means no such curve, though single readings can be large or run the other way; the % refers to the polarisation
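Fluorescence polarization: 7 uM MLL-CXXC (stock) preincubated 5 min with compounds, then 50 nM fluorescein-HOX-A9 DNA (stock) added; 30 min ambient. Buffer 50 mM Tris-HCl pH 7.5, 50 mM NaCl, 1 mM DTT, 0.05% BSA.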
A number is an active result; 0 = inactive; ? = inconclusive; - = not tested or not shown; [ ] = dose if it differs, or a comment.

SMILES	Epigenetic derep	Menin MLL FP TR	PINK1 expr mod	ClpP mod	Menin-MLL FL inh	CXXC DNA block
COc1ccc2nccc(/C=C/c3ccc(N(C)C)cc3)c2c1	-	-	0	0	-	-
O=C1c2ccccc2NC(c2c(Cl)cccc2Cl)N1Cc1ccccc1 (configuration not stated)	0	?	0	31.6µM	0	0
CCCN1CCCc2ccccc21	0	25µM	0	0	0	0
O=C(Cc1ccccc1)Nc1cccc(N2C(=O)C=CC2=O)c1	0	0	0	14µM	0	0
OC1OC[C@H](O)[C@@H](O)[C@H]1O (some centres not stated)	-	0	-	-	0	-
COc1cc(C=NCc2ccccc2)ccc1O	-	-	0	0	-	-
COc1ccccc1N1CCN(CC(O)COc2ccc3c(C)cc(=O)oc3c2)CC1 (configuration not stated)	0	0	0	15.8µM	0	0
Cc1cccc(C(=O)N2CCN(c3ccccn3)CC2)c1	0	0	0	0	0	0
CC(C)C(NS(C)(=O)=O)c1nnc2n1CCN(Cc1ccnc3ccccc13)CC2 (configuration not stated)	-	-	0	-	-	-
COC(=O)C1=C(C)NC(C)=C(C(=O)OC)C1c1ccc(-c2cccc(Cl)c2Cl)o1	0	0	0	25.1µM	0	0
Cc1ccc(S(=O)(=O)c2nnn3c2nc(NCCc2ccccc2)c2sccc23)cc1	0	-	0	10µM	-	-
CC(=O)NCCNC(=O)CCCc1nnc2n(C)c(=O)c3sccc3n12	0	-	0	0	-	-
N#Cc1c(-c2ccccc2)cc(C2CC2)nc1SCC(=O)c1cccs1	?	?	0	0	?	0
CC(=O)c1c(O)c(C)c(-c2ccccc2)n(-c2ccccc2)c1=O	0	?	0	22µM	0	0
COc1ccccc1-c1coc2c(CN3CCN(C)CC3)c(O)ccc2c1=O	0	0	0	7.94µM	0	0
CCCCOCCCNc1ncnc2c1[nH]c1ccccc12	0	0	0	28µM	0	0
Cc1ccc(O)c(Nc2c3ccccc3nc3ccccc23)c1	-	13µM	?	0	0	0
COC(=O)c1cc(=O)nc2sccn12	0	0	0	28.2µM	0	0
CCOC(=O)CC1C(=O)NCCN1c1nc2ccc(C)cn2c(=O)c1/C=C1\SC(=S)N(CC(C)C)C1=O (configuration not stated)	3.55µM	-	0	-	?	?
Cc1c(C(=O)NCc2cccc(Cl)c2)sc2nc[nH]c(=O)c12	0	-	0	22µM	-	-
Cc1cc(=O)oc2cc(OCC(O)CN3CCc4ccccc4C3)ccc12 (configuration not stated)	0	0	0	?	0	0
Cc1cc(=O)oc2cc(OCC3CC(c4ccc(Br)cc4)=NO3)ccc12 (configuration not stated)	0	0	0	28µM	0	0
COc1cc(=O)n2c(c1C(=O)N(C)Cc1ccsc1)CCN(Cc1c(C)nn(C)c1Cl)CC2	-	-	0	-	-	-
CSc1nc(SCC(=O)O)c2c3c(sc2n1)COC(C)(C)C3	0	-	0	0	0	0
COc1cc(CN2CCOc3ccc(CN4CCC(O)(c5cccnc5)CC4)cc3C2)ccc1F	-	-	0	-	-	-
SMILES	Epigenetic derep	Menin MLL FP TR	PINK1 expr mod	ClpP mod	Menin-MLL FL inh	CXXC DNA block
C(=C\c1ccnc2ccccc12)/c1ccccc1	-	-	0	?	-	-
CCCn1c(CCC(=O)O)ccc1-c1cccs1	0	?	0	25µM	0	0
COc1ccccc1C1CN(Cc2c(C)nn(C)c2Cl)Cc2ccccc2O1 (configuration not stated)	-	-	0	-	-	-
O=C(Cc1ccccc1)Nc1nnc(-c2cccc([N+](=O)[O-])c2)s1	0	0	0	31.6µM	0	0
CCc1ccc(-n2nc(CO)c(C(=O)NCCCCc3ccccc3)n2)cc1	0	-	0	?	-	-
O=C(Oc1coc(CSc2nnc(NC(=O)C3CC3)s2)cc1=O)c1ccccc1	0	0	0	0	0	?
Cc1c(C(=O)Nc2nonc2-c2ccc(F)cc2)oc2ccc(F)cc12	-	?	28µM	-	0	0
COc1ccc(N2CCN(c3ccc(N4C(=O)COCC4=O)cc3[N+](=O)[O-])CC2)cc1	0	0	0	28µM	0	0
CCOc1ccc(Nc2oc(-c3cccs3)nc2C#N)cc1	0	?	0	18µM	0	0
COC(=O)c1ccc(NC(=O)COc2ccc(C3C(C#N)=C(N)Oc4c3ccc3ccccc43)cc2OC)cc1 (configuration not stated)	0	?	0	0	0	0
CCCCC1=CC2=C(c3ccco3)C(=O)C(C)(OC(=O)c3ccc(OC)cc3)C(=O)C2=CN1Cc1ccccc1 (configuration not stated)	17.8µM	0[11.7 µM]	0	0	?	0
O=C(Nc1nnc(CSCc2ccc(F)cc2)s1)c1cccc([N+](=O)[O-])c1	0	?	?	0	0	0
Cc1ccc(C)c(-c2csc(NC(=O)C3=COCCO3)n2)c1	-	-	0	-	-	-
O=C(O)/C=C/C(=O)Nc1ccccc1-c1ccccc1	0	?	0	25µM	0	0
Cc1ccc(S(=O)(=O)c2c(N)n(CCC(C)C)c3nc4ccccc4nc23)cc1	0	0	?	25µM	0	0
COc1cc(=O)n2c(c1C(=O)N(C)Cc1nonc1C)CCN(Cc1cc(C)ccc1C)CC2	-	-	0	-	-	-
N#Cc1c(-c2cccs2)cc(C2CC2)nc1SCC(N)=O	0	-	0	16µM	0	0
Cc1ccc(SCC(=O)NC(=O)NCc2ccccc2)c(C)c1	0	0	0	35µM	0	0
CCN1CC=C2C(C#N)=C(N)C(C#N)(C#N)C(CCc3ccccc3)C2C1 (configuration not stated)	0	0	10µM	28µM	?	?
Cc1ccc(S(=O)(=O)N2CC(O)CC2C(=O)O)cc1 (configuration not stated)	-	0	0	35.5µM	0	0
CC(C)(C)c1ccc(NC(=O)CSc2nnc(-c3n[nH]c4ccccc34)o2)cc1	?	?	0	32µM	0	0
CC(=O)[C@@H]1[C@@H]2C(=O)N(Cc3ccccc3)C(=O)[C@@H]2C2c3ccccc3C=CN21 (some centres not stated)	0	0	11.2µM	0	?	0
CC(=O)c1sc(NC(=O)c2cc(-c3ccccc3)nn2-c2ccccc2)nc1C	0	0	0	-	0	0
O=C(NC(Cc1ccccc1)c1ccc2c(c1)OCCCO2)c1ccccc1 (configuration not stated)	0	0	?	0	0	0
O=C(c1ccc2nc3ccccc3c(=O)n2c1)N1CCN(Cc2ccc3c(c2)OCO3)CC1	0	?	?	20µM	0	0
